PubChem BioAssay AID1159580 (chemical genetic matrix, 2015)
“And” between values parts separate entries of the source, which are not always exact repeats. Identical values can stand only once. Screen size: about 5,500 compounds; about 2,000 (36%) were called active. Not shown: some 18% with an inconclusive outcome. The list shows a part of the results. A number with no mark means an inactive call. Cut-off read from the data, not from the text of the source: active = normalized growth mostly below about 0.91 (no sharp cut-off); inconclusive = no clear call, values can overlap the other calls; inactive = mostly above about 0.92.

Assay: chemical genetic growth profiling, strain panel (AID 1159580);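 note: tested at 20 µM; growth read once vehicle control cultures reached saturation at 30 °C; 1 = growth at the plate median or of vehicle wells; lower values mean less growth of the strain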
Conditions: S. cerevisiae deletion strains, growth OD

COc1ccc2c(c1)OCC(Cc1ccc(OC)c(OC)c1)C2=O (stereo not drawn)
normalized growth (locus YAL013W, strain DEP1, hits give low values): 0.979
normalized growth (locus YAL021C, strain ccr4, hits give low values): 0.982
normalized growth (locus YAL026C, strain drs2, hits give low values): 0.928
normalized growth (locus YAL030W, strain snc1, hits give low values): 0.972
normalized growth (locus YBL061C, strain skt5, hits give low values): 0.959
normalized growth (locus YBR009C, strain hhf1, hits give low values): 0.941
normalized growth (locus YBR021W, strain FUR4, hits give low values): 0.905
normalized growth (locus YBR023C, strain chs3, hits give low values): 0.958
normalized growth (locus YBR171W, strain sec66, hits give low values): 0.96
normalized growth (locus YBR229C, strain ROT2, hits give low values): 0.993
normalized growth (locus YBR231C, strain swc5, hits give low values): 0.924
normalized growth (locus YBR279W, strain paf1, hits give low values): 0.973
normalized growth (locus YCL011C, strain gbp2, hits give low values): 0.96
normalized growth (locus YCL016C, strain dcc1, hits give low values): 0.969
normalized growth (locus YCL029C, strain bik1, hits give low values): 0.988
normalized growth (locus YCL061C, strain MRC1, hits give low values): 0.923
normalized growth (locus YCL069W, strain vba3, hits give low values): 0.967
normalized growth (locus YCR088W, strain abp1, hits give low values): 0.987
normalized growth (locus YDL005C, strain med2, hits give low values): 0.987
normalized growth (locus YDL035C, strain GPR1, hits give low values): 0.954
normalized growth (locus YDL040C, strain nat1, hits give low values): 0.982
normalized growth (locus YDL074C, strain BRE1, hits give low values): 0.928
normalized growth (locus YDL101C, strain DUN1, hits give low values): 0.982
normalized growth (locus YDL185W, strain tfp1, hits give low values): 0.999
normalized growth (locus YDL192W, strain arf1, hits give low values): 0.986
normalized growth (locus YDR001C, strain nth1, hits give low values): 0.973
normalized growth (locus YDR069C, strain doa4, hits give low values): 0.964
normalized growth (locus YDR101C, strain arx1, hits give low values): 0.974
normalized growth (locus YDR137W, strain rgp1, hits give low values): 0.933
normalized growth (locus YDR159W, strain sac3, hits give low values): 0.873
normalized growth (locus YDR162C, strain NBP2, hits give low values): 0.89
normalized growth (locus YDR195W, strain ref2): 1.06
normalized growth (locus YDR297W, strain sur2, hits give low values): 0.949
normalized growth (locus YDR318W, strain mcm21, hits give low values): 0.978
normalized growth (locus YDR334W, strain swr1, hits give low values): 0.98
normalized growth (locus YDR335W, strain msn5, hits give low values): 0.986
normalized growth (locus YDR388W, hits give low values): 1.01
normalized growth (locus YDR392W, strain spt3, hits give low values): 0.544 (active)
normalized growth (locus YDR502C, strain sam2, hits give low values): 0.973
normalized growth (locus YEL003W, strain gim4, hits give low values): 0.947
normalized growth (locus YEL037C, strain rad23, hits give low values): 0.986
normalized growth (locus YEL061C, strain CIN8 (second series), hits give low values): 0.985
normalized growth (locus YEL061C, strain CIN8, hits give low values): 0.987
normalized growth (locus YER015W, strain faa2, hits give low values): 0.968
normalized growth (locus YER016W, strain bim1, hits give low values): 0.976
normalized growth (locus YER110C, hits give low values): 0.988
normalized growth (locus YER111C, strain swi4, hits give low values): 0.982
normalized growth (locus YER155C, strain BEM2 (second series), hits give low values): 0.802 (active)
normalized growth (locus YER155C, strain BEM2, hits give low values): 0.999
normalized growth (locus YER167W, strain BCK2, hits give low values): 0.997
normalized growth (locus YFR010W, strain ubp6, hits give low values): 0.97
normalized growth (locus YGL078C, strain dbp3, hits give low values): 0.998
normalized growth (locus YGL086W, strain mad1, hits give low values): 0.965
normalized growth (locus YGL167C, strain pmr1, hits give low values): 0.964
normalized growth (locus YGL173C, strain kem1, hits give low values): 0.963
normalized growth (locus YGL227W, strain vid30, hits give low values): 0.974
normalized growth (locus YGL240W, strain doc1, hits give low values): 0.898
normalized growth (locus YGL248W, strain PDE1, hits give low values): 0.954
normalized growth (locus YGL253W, strain hxk2, hits give low values): 0.879 (active)
normalized growth (locus YGR078C, strain PAC10, hits give low values): 0.905
normalized growth (locus YGR135W, strain pre9, hits give low values): 0.993
normalized growth (locus YGR252W, strain gcn5, hits give low values): 0.834
normalized growth (locus YHR013C, strain ard1, hits give low values): 0.907
normalized growth (locus YHR027C, strain rpn1, hits give low values): 0.967
normalized growth (locus YHR030C, strain SLT2, hits give low values): 0.989 and 0.988
normalized growth (locus YHR079C, strain IRE1 (second series), hits give low values): 1
normalized growth (locus YHR079C, strain IRE1, hits give low values): 1.01
normalized growth (locus YHR094C, strain hxt1, hits give low values): 1.01
normalized growth (locus YHR129C, strain ARP1, hits give low values): 0.976
normalized growth (locus YHR142W, strain chs7, hits give low values): 0.897
normalized growth (locus YHR200W, strain rpn10, hits give low values): 0.992
normalized growth (locus YIL066C, strain RNR3, hits give low values): 0.915
normalized growth (locus YIL073C, strain SPO22, hits give low values): 0.925
normalized growth (locus YIL125W, strain kgd1, hits give low values): 0.991
normalized growth (locus YIR030C, strain dcg1, hits give low values): 0.99
normalized growth (locus YJL092W, strain hpr5, hits give low values): 0.981
normalized growth (locus YJL095W, strain BCK1 (second series), hits give low values): 0.979
normalized growth (locus YJL095W, strain BCK1, hits give low values): 0.887 and 1.01
normalized growth (locus YJL115W, strain asf1, hits give low values): 0.974
normalized growth (locus YJL129C, strain trk1, hits give low values): 0.892
normalized growth (locus YJL134W, strain LCB3, hits give low values): 0.994
normalized growth (locus YJL154C, strain vps35, hits give low values): 0.98
normalized growth (locus YJL164C, strain tpk1, hits give low values): 0.96
normalized growth (locus YJL166W, strain qcr8, hits give low values): 0.909
normalized growth (locus YJL168C, strain set2, hits give low values): 0.994
normalized growth (locus YJL187C, strain SWE1 (second series), hits give low values): 0.965
normalized growth (locus YJR043C, strain POL32, hits give low values): 0.97
normalized growth (locus YJR066W, strain TOR1, hits give low values): 0.955
